Rows were chosen to be rich in hits. Some 3% of all compounds tested hit in one or more screens of this group.
ABHD5 PLIN5 PPI – ABHD5-PLIN5 protein interaction inhibition; inhibition, % at 4 µM; 360,000 tested, 0.78% active; Q00G26+Q8WTS1; Split G. princeps luciferase complementation, luminescence, 4 h;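 active means inhibition above the mean inhibition across every tested compound plus 3 SD, cut at about 22% in these data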;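 further: 0% = DMSO only wells and the 100% control is not disclosed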
Target sequence (Q00G26 whole entry, looked up): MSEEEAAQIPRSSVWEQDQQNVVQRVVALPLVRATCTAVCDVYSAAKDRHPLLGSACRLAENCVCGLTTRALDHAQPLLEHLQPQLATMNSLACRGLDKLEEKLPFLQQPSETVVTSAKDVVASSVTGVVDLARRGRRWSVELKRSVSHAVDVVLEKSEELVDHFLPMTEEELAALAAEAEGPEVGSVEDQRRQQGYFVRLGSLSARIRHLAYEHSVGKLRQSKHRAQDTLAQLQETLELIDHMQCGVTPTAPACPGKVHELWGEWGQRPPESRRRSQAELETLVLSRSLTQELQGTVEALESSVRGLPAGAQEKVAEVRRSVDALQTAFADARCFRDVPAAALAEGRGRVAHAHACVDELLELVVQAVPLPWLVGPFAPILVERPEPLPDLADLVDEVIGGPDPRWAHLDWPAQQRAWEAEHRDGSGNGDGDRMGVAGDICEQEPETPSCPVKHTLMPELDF
Target sequence (Q8WTS1 whole entry, looked up): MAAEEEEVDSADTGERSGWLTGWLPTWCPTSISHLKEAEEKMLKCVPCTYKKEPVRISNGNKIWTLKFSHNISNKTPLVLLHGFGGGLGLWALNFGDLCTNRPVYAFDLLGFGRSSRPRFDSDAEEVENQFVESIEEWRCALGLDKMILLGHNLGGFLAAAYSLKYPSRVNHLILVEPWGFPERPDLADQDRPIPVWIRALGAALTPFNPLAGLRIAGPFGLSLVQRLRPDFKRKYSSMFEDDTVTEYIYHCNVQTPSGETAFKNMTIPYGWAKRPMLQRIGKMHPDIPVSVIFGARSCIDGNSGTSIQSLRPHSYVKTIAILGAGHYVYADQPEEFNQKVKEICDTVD
EWS-Fli block – EWS/Fli transcriptional activity inhibition | A673 NR0B1-luciferase reporter, viability-normalised | inhibition, % at 12.6 µM | 350,000 tested, 0.67% active | AID 651661;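 active means mean inhibition of at least 50% after viability correction, with every replicate also passing that limit; inconclusive means mean reaches 50% but only one of two replicates passes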;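 further: firefly luciferase signal divided by Alamar Blue viability fluorescence both relative to DMSO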
Peg3 prom inh – reduces Peg3 promoter-driven luciferase expression in HeLa; inhibition, % at 20 µM; 360,000 tested, 1.7% active; HeLa PEG-Prom luciferase reporter, luminescence, overnight;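 active means inhibition of at least 50% at 20 µM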
Shn3 3UTR inh – inhibitors of Schnurri-3 3'UTR reporter in osteoblasts | Clone20 osteoblast Shn3 3'UTR firefly luciferase, 24 h | inhibition, % at 12.5 µM | 360,000 tested, 0.52% active | AID 588674;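 active means mean inhibition of at least 75% with every replicate also reaching 75%; inconclusive means mean inhibition at least 75% but some replicate below; inactive means mean inhibition below 75%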;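 further: 0% = median of neutral control wells and 100% = pilot-screen positive control compound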
MITF TRPM1 inh – MITF TRPM1 promoter inhibition in SK-MEL-5 cells; SK-MEL-5 TRPM1 promoter luciferase, 24 h; inhibition, % at 12.5 µM; 330,000 tested, 0.83% active; AID 488899;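 active means mean inhibition across replicates of 60% or more, whatever share of single replicates reaches that level; inconclusive means some that reach 60%, reason not given; inactive means mean inhibition across replicates below 60%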
PAX8 reporter – PAX8 transcriptional activity inhibition. RMG-I TPO-luciferase reporter, SteadyGlo, 24 h. inhibition, % at 12.6 µM. 360,000 tested, 1.2% active. AID 652154;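 active means mean replicate inhibition at least 60% with every replicate also reaching 60%; inconclusive means only one of the two criteria is met; inactive means mean below 60% and not all replicates reaching 60%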;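 further: luciferase light reporting Pax8 driven TPO promoter activity; plate controls were median of neutral control wells for no effect and mitoxantrone controls for full effect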
Numbers without * were called inactive; u = inconclusive; x = no result shown.

SMILES	ABHD5 PLIN5 PPI	EWS-Fli block	Peg3 prom inh	Shn3 3UTR inh	MITF TRPM1 inh	PAX8 reporter
COc1ccc(Br)cc1CN1CCN(Cc2c[nH]c3ccccc23)CC1	4	16	52*	40	11	21
CC1CCN(CCNC(=O)c2ccc3c(=O)n(Cc4ccc(Cl)cc4)c(=S)[nH]c3c2)CC1	10	x	95*	-8	45	x
Cc1ccc(C(=O)O)cc1N1C(=O)c2cccc3c([N+](=O)[O-])ccc(c23)C1=O	6	17	2	4	0	-1
COc1cccc(CNC(=O)C[C@H]2C=C[C@@H](NC(C)=O)[C@@H](CO)O2)c1	x	8	x	x	x	1
CCN1CCN(c2cc(-c3ccccc3)nc3cc(-c4cccc(F)c4)nn23)CC1	21	x	11	23	-7	x
COc1ccc(NC(=O)Nc2ccc3c(c2)C(=O)N([C@H](C)CO)C[C@H](C)[C@H](CN(C)Cc2ccc(Oc4ccccc4)cc2)O3)cc1	x	-1	x	x	x	-6
O=C(O)C1C2CCCCC2=C2CCCCC2C1C(=O)O (stereo not drawn)	-5	x	53*	-4	-7	14
N#Cc1c(F)cccc1NCc1cccnc1	-4	13	12	-2	-9	3
CCCOC(=O)c1ccc(OCC(O)Cn2c(C)nc3ccccc32)cc1 (stereo not drawn)	7	3	-14	89*	33	-4
Cc1ccc(S(=O)(=O)Nc2ccc3c(c2)C(=O)N([C@H](C)CO)C[C@H](C)[C@@H](CN(C)S(=O)(=O)c2ccc(F)cc2)OCCCC[C@H](C)O3)cc1	x	-11	x	x	x	86*
CC(C)CN1CCN(C(=O)COC(=O)c2ccc(S(C)(=O)=O)c([N+](=O)[O-])c2)CC1	0	34	97*	75	x	112*
COc1ccc(C(=O)Nc2cc(C(=O)c3ccccc3)c(C)oc2=O)cc1	37*	x	-191	-10	-8	x
CCN(CC(=O)Nc1ccc(OC)cc1)C(=O)c1cc(S(=O)(=O)N2CCOCC2)ccc1N1CCCC1	-2	14	18	3	18	69*
CCOC(=O)[C@]12CCCC=C1N(Cc1cccc3ccccc13)C(=O)[C@H](CC(=O)N1CCN(C(=O)c3ccco3)CC1)C2	1	2	x	x	x	85*
COC(=O)C1=C(C)N(Cc2ccccc2)C(=NCc2cccc(C(F)(F)F)c2)N[C@H]1c1cccc(C(F)(F)F)c1	-11	x	99*	-4	96*	x
C[C@H](O)C#Cc1ccc2c(c1)O[C@@H](CN(C)C(=O)C1CC1)[C@@H](C)CN([C@@H](C)CO)S2(=O)=O	x	0	x	x	x	x
C[C@@H]1CCCCO[C@H](CN(C)S(=O)(=O)c2ccc(Cl)cc2)[C@H](C)CN([C@H](C)CO)C(=O)c2cc(NS(=O)(=O)c3cccs3)ccc2O1	x	20	x	x	x	20
O=C(/C=C/c1ccc(Cl)cc1)c1ccc([N+](=O)[O-])o1	21	25	107*	97*	98*	15
Cc1noc(C)c1S(=O)(=O)Nc1ccc2c(c1)CC(=O)N([C@H](C)CO)C[C@@H](C)[C@@H](CN(C)Cc1ccc(C(=O)Nc3ccccc3N)cc1)O2	x	x	x	x	x	6
COc1cc(C(c2c(C)[nH][nH]c2=O)c2c(C)[nH][nH]c2=O)cc([N+](=O)[O-])c1O	-11	4	-2	5	2	15
CCNC(=O)[C@H]1[C@H](CO)[C@H]2Cn3c(ccc(/C=C/c4ccccc4)c3=O)[C@@H]1N2C(=O)c1ccncc1	x	9	x	x	x	x
Cc1ccc(C(=O)OCn2ncc(Cl)c(Cl)c2=O)cc1	3	x	102*	91*	105*	x
COC(=O)C[C@@H]1C[C@H]2c3cc(NS(=O)(=O)c4ccc(F)cc4)ccc3O[C@H]2[C@@H](CO)O1	x	-4	x	x	x	-4
C[C@@H]1CCCCO[C@H](CN(C)S(=O)(=O)c2cccs2)[C@H](C)CN([C@@H](C)CO)C(=O)c2cc(NC(=O)CCC(F)(F)F)ccc2O1	x	2	x	x	x	110*
CC(C)NC(=O)N(C)C[C@H]1Oc2ccc(NC(=O)C3CC3)cc2C(=O)N([C@H](C)CO)C[C@H]1C	x	10	x	x	x	-12
SMILES	ABHD5 PLIN5 PPI	EWS-Fli block	Peg3 prom inh	Shn3 3UTR inh	MITF TRPM1 inh	PAX8 reporter
COC(=O)[C@@H]1[C@@H](CO)[C@@H]2Cn3c(cccc3=O)[C@@H]2N1CC1CCCCC1	x	6	x	x	x	2
COc1ccc(C#Cc2ccc([C@@H]3[C@H](CO)N4C(=O)CN(C(=O)Nc5ccccc5F)C[C@@H]34)cc2)cc1	x	-1	x	x	x	x
COc1cccc(/C=N/Nc2cc(-n3nc(C)cc3-c3ccccc3)ncn2)c1O	2	x	52*	90*	28	24
CN(C)CC(=O)N[C@@H]1CC[C@H](CCNC(=O)C2CCC2)O[C@@H]1CO	x	7	x	x	x	-6
COc1ccc(C(=O)N/N=C/c2ccc(OC)c(CN3CCN(c4ccc(F)cc4)CC3)c2)cc1	-8	-3	2	-23	-8	144*
COc1ccc(CN(C)C[C@H]2OCCCC[C@H](C)Oc3ccc(NC(=O)Nc4ccc(C(F)(F)F)cc4)cc3C(=O)N([C@H](C)CO)C[C@@H]2C)cc1	x	71*	x	x	x	83*
COc1ccc(CC(N)c2csc(NC(=O)Nc3ccc(F)cc3)n2)cc1 (stereo not drawn)	-10	-1	55*	5	x	-21
CC1(C)Cc2c(C#N)c(N3CCN(C(=O)c4ccccc4Cl)CC3)nc(-c3ccco3)c2CS1	29*	x	15	-5	0	x
COc1ccc(S(=O)(=O)N(C)C[C@@H]2Oc3ccc(NC(=O)Nc4ccc(C(F)(F)F)cc4)cc3CC(=O)N([C@@H](C)CO)C[C@@H]2C)cc1	x	46	x	x	x	66*
O=C(Cc1cccs1)N/N=C/C=C/c1ccccc1	-3	-5	-7	4	-3	107*
C[C@@H]1CCCCO[C@@H](CN(C)Cc2ccc(C(=O)O)cc2)[C@H](C)CN([C@H](C)CO)C(=O)c2cc(NS(C)(=O)=O)ccc2O1	x	7	x	x	x	0
CN(C)CCCn1c(SCC(=O)Nc2nc(-c3cccc(Br)c3)cs2)nc2ccccc2c1=O	20	-25	104*	-53	63*	-19
CCOC(=O)C1(CCOc2ccccc2)CCN(Cc2ccc(OC)c(COC)c2)CC1	-6	25	11	88*	21	30
Cc1ccc(-c2ccc3c(c2)O[C@H](CN(C)C(=O)Nc2ccc(C(F)(F)F)cc2)[C@@H](C)CN([C@@H](C)CO)S3(=O)=O)cc1	x	23	x	x	x	x
CC(=O)Nc1sc2c(c1-c1nc3ccccc3s1)CCN(C(C)C)C2	2	x	99*	81	77*	x
CO[C@@H]1CN(C)C(=O)c2ccc(NC(=O)C3CC3)cc2OC[C@H](C)N(C(=O)CN2CCOCC2)C[C@H]1C	x	-3	x	x	x	-4
CO[C@H]1CN(C)C(=O)c2cc(NC(=O)c3cccc(Oc4ccccc4)c3)ccc2OC[C@@H](C)NC[C@H]1C	x	16	x	x	x	x
C[C@H]1CN([C@@H](C)CO)S(=O)(=O)c2ccc(C#CC(C)(C)O)cc2O[C@H]1CN(C)Cc1ccncc1	x	-5	x	x	x	x
C[C@@H]1CN([C@H](C)CO)C(=O)c2cc(N(C)C)ccc2O[C@@H](C)CCCCO[C@@H]1CN(C)S(=O)(=O)c1cn(C)cn1	x	-1	x	x	x	-1

Source: PubChem
